ELG1 genotoxic: induces genotoxicity in HEK293T cells with luciferase-tagged ELG1. Potency, µM (highest dose often 46 µM), usual class: activators. HEK293T ELG1-luciferase reporter, luminescence, 16 h. 1.3% of 330,000 active. AID 504466; also: nearly all actives have a fitted effect of over 60% in size
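Genotoxicity was scored as increased ELG1-luciferase reporter signal, measured by ONE-Glo luminescence (30 min, room temperature). Compound or vehicle exposure of the HEK293T reporter cells lasted 16 hr at 37°C.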
SMN2 splice enh: increases expression of the SMN2 splice variant; HEK293 SMN2-luciferase splicing reporter, luminescence, 30-36 h; Potency, µM (series often up to 46.1 µM), hits mostly activators; 2.8% of 210,000 active; AID 1458; also: nearly all actives have a fitted effect of over 55% in size
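HEK293 cells carry an SMN2 […]–luciferase reporter in which exon 7 inclusion puts luciferase in frame. Cells were plated 10-12 h before compound addition, then incubated 30-36 h at 37C. ONE-Glo luminescence was read; sodium butyrate at 4.5 mM final served as control.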
ELG1 DNA repair: ELG1-dependent DNA repair inhibition; HEK293T ELG1-luciferase reporter, luminescence, 16 h; DNA damage induced by 5-fluorouridine; Potency, µM (doses to about 46.1 µM), actives largely listed as inhibitors; 2.3% of 330,000 active; AID 504467; also: nearly all actives have a fitted effect of over 55% in size
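Quantitative HTS, concentration-response format. 2,000 cells/well co-treated with 5-fluorouridine and compound, 16 hr in 5% CO2 at 37 °C; ONE-Glo luminescence read after 30 min.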
FLuc modulator: counter-screen for miR-21 project: firefly luciferase inhibitors or activators | AID 588342 | Potency, µM (titrated, usually from 57.5 µM), actives largely listed as inhibitors | P08659 | purified FLuc, Km substrates, luminescence inhibition | 6.9% of 360,000 active; also: nearly all actives have a fitted effect of over 55% in size
Target sequence (P08659 whole entry, looked up): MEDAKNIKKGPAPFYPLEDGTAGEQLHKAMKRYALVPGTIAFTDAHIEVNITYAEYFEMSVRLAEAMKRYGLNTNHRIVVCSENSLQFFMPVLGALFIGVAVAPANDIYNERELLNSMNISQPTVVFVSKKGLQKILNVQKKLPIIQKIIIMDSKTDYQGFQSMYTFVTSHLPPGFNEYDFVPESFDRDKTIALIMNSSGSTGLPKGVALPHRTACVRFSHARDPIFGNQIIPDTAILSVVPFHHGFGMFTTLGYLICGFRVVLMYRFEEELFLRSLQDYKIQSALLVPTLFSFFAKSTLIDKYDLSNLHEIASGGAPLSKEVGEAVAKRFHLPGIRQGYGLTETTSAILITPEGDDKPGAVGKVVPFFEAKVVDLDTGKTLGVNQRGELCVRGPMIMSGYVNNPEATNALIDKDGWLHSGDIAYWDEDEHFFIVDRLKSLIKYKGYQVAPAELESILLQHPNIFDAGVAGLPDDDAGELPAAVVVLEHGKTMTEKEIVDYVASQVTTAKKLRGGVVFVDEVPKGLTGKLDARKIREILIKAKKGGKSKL
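Purified P. pyralis luciferase, 10 nM final, with Km-level 10 uM D-luciferin and 10 uM ATP in 50 mM Tris acetate pH 7.5, 10 mM Mg acetate, 0.01% Tween-20, 0.05% BSA; 6-point qHTS titration about 60 µM downward; luminescence read.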
Rab9 prom act: activators of Rab9 promoter | Potency, µM (titrated, usually from 9.22 µM), most hits filed as activators | AID 485297 | Huh7 Rab9 promoter-luciferase reporter, luminescence, 24 h | 2.8% of 320,000 active; also: nearly all actives have a fitted effect of over 60% in size
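Promoter activation is measured as luciferase luminescence in Huh7 cells stably transfected with a Rab9 promoter–luciferase construct, following 24 h compound exposure at 37 °C and 10 min reagent incubation at ambient temperature.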
NPC1 promoter act: NPC1 promoter activation; Huh7 NPC1 promoter luciferase reporter, 24 h; Potency, µM (titrated, usually from 9.22 µM), hits mostly activators; 2.4% of 320,000 active; AID 485313; also: nearly all actives have a fitted effect of over 60% in size
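Compounds in DMSO were transferred onto Huh7 NPC1-luciferase reporter cells pre-incubated 2 h; after 24 h at 37 °C, Amplite reagent was dispensed and luminescence recorded 10 min later.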
Numbers stand for hits; 0 = inactive; ? = inconclusive; - = not tested or not shown; [ ] = dose if it differs, or a comment. Sampled rows, rich in hits. Any-hit rate of the full collection: about 9.3%. Calls follow the shape of the dose curve; as a rule, active = well fitted curve in the direction sought with a large enough effect; inconclusive = small, poorly fitted or top-dose-only effect, or another doubt; inactive = no such curve, though single readings can be large; an effect the other way counts as inactive or inconclusive.

SMILES	ELG1 genotoxic	SMN2 splice enh	ELG1 DNA repair	FLuc modulator	Rab9 prom act	NPC1 promoter act
COc1ccc(-c2nc(C#N)c(NCC3CCCO3)o2)cc1 (stereo unspecified)	0	?	?	13µM	0	0
CC(=O)Oc1ccc(Nc2ccccc2)cc1	0	0	0	?	0	0
COc1ccccc1CNc1nc(S(=O)(=O)c2ccccc2)c(Cl)s1	0	0	0	0	0	0
O=C(Nc1ccc(OCC(=O)N2CCOCC2)cc1)c1cncc(Br)c1	0	0	9.2µM	?	0	0
COc1ccc(NC(=O)C2CCN(S(=O)(=O)c3ccc(N4CCCC4=O)cc3)CC2)c(OC)c1	0	-	0	0	0	0
O=c1c2ccccc2nc(-c2ccco2)n1Cc1ccccc1	-	?	-	13µM	-	-
O=C(O)c1c(NC(=O)c2cccc3ccccc23)sc2c1CCC2	0	0	?	?	0[1.84 µM]	0
COc1cccc(-c2cc(N3C(=O)Nc4ccccc4N3O)n[nH]2)c1	0	0	?	15.1µM	0	0
CCOC(=O)c1c(C)oc2ccc(O)c(CN(C)C)c12	0	0	0	0	0	0
C/C(=N/NC(=O)c1ccc2nc[nH]c2c1)c1cccs1	?	11µM	?	11µM	1.4µM	2µM
COc1ccc(C(=O)Nc2cccc(/C(C)=N/NC(=O)c3ccc([N+](=O)[O-])cc3)c2)cc1OC	0	0	0	5.4µM	0	0
COc1ccc2oc(C(=O)C3CC3)c(N)c2c1	?	?	?	13µM	?	?
COc1cccc(OC)c1C(=O)Nc1nnc(C)s1	-	0	-	0	-	-
O=C(NC1CCCCC1)C(c1cccs1)N(Cc1cccs1)C(=O)c1ccco1 (stereo unspecified)	0	0	?	0	0	0
COc1cc(Cl)c(C)cc1NC(=O)c1ccccc1NC(=O)CN1CCOCC1	0	-	16µM	0	0	0
O=C(c1ccc2c(c1)OCO2)n1nnc2ccccc21	0	0	0	6.7µM	0	0
COc1ccc2c(c1)O[C@@H](c1cccc(C(F)(F)F)c1)[C@H](OC(=O)Nc1ccc(OC(F)F)cc1)C2=O	0	0	?	0	0	0
CCOC(=O)C1=C(C)N=C2c3ccccc3C(=O)C2C1c1ccc(Cl)cc1 (stereo unspecified)	0	0	20.6µM	0	0	0
COc1ccccc1Nc1nc(NCCO)nc(N)c1[N+](=O)[O-]	0	-	0	0	0	0
Cc1ccc(CNC(=O)C2CCC(CNS(=O)(=O)c3cccc4cccnc34)CC2)cc1 (stereo unspecified)	0[9.26 µM]	-	0	0	0	0
CC(C)CCn1c(Cl)nc2c1c(=O)n(C)c(=O)n2C	0	0	0	0	0	0
O=C(NC1CCCCC1)C(c1cccnc1)N(C(=O)CCl)c1cccc(Cl)c1 (stereo unspecified)	0	0	20.6µM	0	0	0
Cc1ccc(CN(c2ccc(C(=O)N3CCc4ccccc4C3)cc2)S(C)(=O)=O)cc1	0	0	16µM	0	0	0
CCN(CC)c1ccc(NC(=O)c2cncc(Br)c2)cc1	0	?	0	17µM	?	?
Cn1c(SCC(=O)Nc2ccc(N3CCOCC3)cc2)nnc1-c1ccccc1F	0	-	0	17µM	0	0
SMILES	ELG1 genotoxic	SMN2 splice enh	ELG1 DNA repair	FLuc modulator	Rab9 prom act	NPC1 promoter act
O=C1Nc2ccc(Br)cc2C1(O)Cc1ccncc1 (stereo unspecified)	0	0	0	0	0	0
Cc1ccc(NC(=O)c2ccc(CSc3nnc(C)s3)cc2)c(C)c1	0	0	?	13µM	?	?
Cc1ccccc1NC(=O)Nc1ccc2c(c1)CCC2	?	-	?	2.4µM	2.5µM	2.8µM
COc1ccc(/C=C/c2nnc(NC(C)=O)s2)cc1	2.3µM	-	?	1.9µM	0.13µM	1.1µM
CC(C)(C)NC(=O)c1nc2ccccc2s1	0	0	?	0	0	0
Cc1cc(C(=O)Nc2cccc(S(=O)(=O)N3CCOCC3)c2)c2ccccc2n1	0	-	?	-	-	-
N#Cc1cc([N+](=O)[O-])ccc1NC(=O)COC(=O)C1CC2CCCC(C1)C2=O (stereo unspecified)	0	-	9.2µM	0	0	0
Cc1cccc(NC(=O)C2CC(=O)N(c3ccc4c(c3)OCCO4)C2)n1 (stereo unspecified)	0	-	?	0	0	0
Cc1cccc(OCC(=O)Nc2ccc3nc(SCc4ccccc4)sc3c2)c1	-	-	-	0	-	-
CC(Sc1nnc(-c2ccc(C(C)(C)C)cc2)n1C)C(N)=O (stereo unspecified)	0	0	?	0	0	0
O=C(c1coc2ccc(O)cc12)C1CC1	0	0	0	0	0	0
CCC(C)c1ccccc1NS(=O)(=O)c1cnn(CC)c1 (stereo unspecified)	0	-	0	0	0	0
Cn1c(SCC(=O)Nc2ccc(N3CCOCC3)cc2)nnc1-c1ccco1	0	-	?	17µM	0	0
CC(C)c1ccc(/C=N/NC(=O)c2ccccn2)cc1	?	-	?	0.38µM	0.32µM	0.14µM
N#CCC(=O)Nc1ccc(C(=O)OCC(=O)NNC(=O)c2ccc(Cl)cc2)cc1	0	-	0	0	0	0
Cn1cc(CNC(=O)c2ccc3nc(Cc4ccccc4F)oc3c2)cn1	?	-	?	24µM	?	2.8µM
O=C(Cc1ccccc1)NCCc1cn2ccsc2n1	0	0	0	0	0	0
COC1C/C(=N\O)C2OC(c3ccccc3)OCC2O1 (stereo unspecified)	0	0	0	0	0	0
COC(=O)c1cc(OC)c(OC)cc1NC(=O)c1cccc(OC)c1OC	0	0	?	0	0	0
CCCNC(=O)Cc1c(O)c2ccccc2[nH]c1=O	0	0	0	0	0	0
O=C(Nc1ccc(-c2nc3ccccc3[nH]2)cc1)c1ccc(N2C(=O)CCC2=O)cc1	0	0	0	0	0	0
S=C(NC1CCCCC1)N1CCc2[nH]c3ccccc3c2C1	0	-	0	23.9µM	0	0
COc1ccc(CNC(=O)CCCn2ncn3c(cc4occc43)c2=O)cc1	0[9.26 µM]	-	0	0	0	0
CCn1nnnc1SCC(=O)Nc1nnc(C(C)C)s1	0	0.4µM	?	0	0	0
COc1cccc(-c2cc(C(=O)Nn3cnnc3)c3ccccc3n2)c1	0	0	0	0.95µM	0	0
CCOC(=O)c1sc(N2N=C(C)C(N=Nc3cccc(C)c3)C2=O)nc1C (stereo unspecified)	0	-	0	6.7µM	0	0
O=C(Nc1ccc(Cl)cc1C(=O)Nc1ccncc1)c1ccco1	0	31.6µM	?	0	0	0
COc1ccc(C2c3cc(OC)c(OC)cc3CCN2C(=O)c2ccccc2)cc1OC (stereo unspecified)	0	-	6.5µM	0	0	0
Cc1cc(C)n(-c2nc(Nc3ccccc3C)nc(-n3nc(C)cc3C)n2)n1	0	0	?	0	0	0
